TrxR1 substrate: substrates of rat thioredoxin reductase 1; purified TrxR1 substrate turnover, NADPH consumption readout; Potency, µM (highest dose often 114 µM); O89049; hit rate 0.01% among 390,000; further: nearly all actives have a fitted effect of over 50% in size
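Rat TrxR1, dispensed at 90 nM, was prereduced with 400 uM NADPH (final) for 5 min at ~22 deg C, then incubated with compound 15 min before 400 uM selenite. A first-read NADPH fluorescence drop versus no-compound background flagged substrates.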
A549 tox: kills or reduces viability of A549 cells in Nrf2 counter-screen; A549 ARE-Fluc cells, CellTiter-Fluor viability, 18-24 h; Potency, µM (top dose mostly 46 µM), hits mostly inhibitors; hit rate 0.16% among 390,000; AID 504648
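Cytotoxicity counterscreen: CellTiter-Fluor fluorescence was measured in A549 ARE_Fluc cells after 18-24 h of compound exposure in a concentration series. The subsequent BugLite luminescent read reports ARE-luciferase activity.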
GALK inhibitor: inhibitors of human galactokinase. P51570. Purified GALK, Kinase-Glo residual ATP luminescence. Potency, µM (titrated, usually from 57.5 µM), most hits filed as inhibitors. hit rate 0.007% among 270,000
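Quantitative HTS: GALK 5 nM, ATP 35 uM, galactose 100 uM, 1 h room temperature, then luciferase-based ATP detection.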
TrxR1 inh-1: rat TrxR1 inhibition; O89049; recombinant rTrxR1, NADPH fluorescence consumption, selenite substrate; Potency, µM (titrated, usually from 114 µM), most hits filed as inhibitors; hit rate 1% among 390,000; further: nearly all actives have a fitted effect of over 65% in size
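Rat TrxR1 (90 nM in the dispensed reagent) was pre-reduced with 400 uM NADPH for 5 min at room temperature, then incubated with compound for 15 min. After 400 uM selenite was added, NADPH fluorescence (Ex 340/Em 450 nm) was followed for 8 min.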
Nrf2 inh: blocks Nrf2 signaling; A549 ARE-Fluc reporter, luciferase luminescence, 18-24 h; Potency, µM (series often up to 46 µM), usual class: inhibitors; hit rate 2.1% among 360,000; further: nearly all actives have a fitted effect of over 60% in size
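Reporter: ARE-Fluc in A549. Exposure: 18-24 h, 37 °C, 5% CO2, 5% FBS OPTI-MEM. Readouts: fluorescent cytotoxicity (CellTiter-Fluor), then luminescent Nrf2 signal after BugLite.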
Nrf2 activator: activators of Nrf2 (ARE) signaling. Potency, µM (top dose mostly 46.1 µM), actives largely listed as activators. AREc32 ARE-luciferase reporter (MCF7-derived line), luminescence, 24 h. hit rate 0.31% among 410,000; further: nearly all actives have a fitted effect of over 65% in size
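Luciferase luminescence (Steady-Glo, 30 min at room temperature) served as the read-out of ARE activation in AREc32 cells treated with compounds for 24 hr at 37 deg C.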
TRb-SRC2 inh: confirmation of human TRb-SRC2 interaction inhibitors; shares compounds with TrxR1 inh-1; AlphaScreen TRb LBD-SRC2 peptide binding, luminescence; Potency, µM; hit rate 50% among 30; AID 2444; calls by dose curve
Target sequence (P10828 whole entry, looked up, the tested form may be a part): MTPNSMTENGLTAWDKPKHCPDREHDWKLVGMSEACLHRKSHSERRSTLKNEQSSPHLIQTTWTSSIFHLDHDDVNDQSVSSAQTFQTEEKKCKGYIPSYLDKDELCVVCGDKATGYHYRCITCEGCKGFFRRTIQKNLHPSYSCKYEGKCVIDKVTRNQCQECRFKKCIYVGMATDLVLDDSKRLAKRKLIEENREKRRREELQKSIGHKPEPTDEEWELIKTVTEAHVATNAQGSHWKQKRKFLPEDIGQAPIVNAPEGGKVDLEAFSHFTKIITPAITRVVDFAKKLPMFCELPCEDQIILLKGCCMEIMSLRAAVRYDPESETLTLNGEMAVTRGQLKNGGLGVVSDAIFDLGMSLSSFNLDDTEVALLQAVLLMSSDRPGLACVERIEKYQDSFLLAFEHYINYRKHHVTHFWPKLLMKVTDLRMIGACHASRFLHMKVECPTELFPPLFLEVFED
HepG2 tox: counter-screen for TRb-SRC2 inhibitors: HepG2 cytotoxicity; HepG2 viability, ATP luminescence (CellTiter-Glo), 72 h; AID 2447; hit rate 50% among 40; shares compounds with TrxR1 inh-1; Potency, µM; calls by dose curve
AR-SRC2 inh: AR-SRC2 (human) interaction inhibition, selectivity | shares compounds with TrxR1 inh-1 | AR-LBD Tx-SRC2-3 fluorescence polarization, 3 h | calls only | 25 tested, under 10 active; call rule not given here
PPARg DRIP2 FP: disrupts human PPARgamma binding to DRIP-2 peptide; shares compounds with TrxR1 inh-1; PPARg LBD / Texas Red DRIP-2 peptide, fluorescence polarization, 3 h; Potency, µM; 25 tested, under 10 active; AID 2449; calls by dose curve
VDR-SRC2 FP sel: VDR-SRC2 (human) interaction inhibition, selectivity; shares compounds with TrxR1 inh-1; VDR LBD/SRC2-3 peptide, fluorescence polarization, 3 h; Potency, µM; 25 tested, under 10 active; calls by dose curve
TRb-SRC2 FP Fluo: confirmation of human TRb-SRC2 interaction inhibitors; shares compounds with TrxR1 inh-1; TRb LBD / fluorescein-SRC2 peptide, fluorescence polarization; Potency, µM; 20 tested, under 10 active; call rule not given here
GR inh: inhibits human glutathione reductase in TrxR1 counterassay; shares compounds with TrxR1 inh-1; purified GR, DTNB reduction absorbance 405 nm kinetic; activity change, negative = inhibition, % at 57.1 µM; 55 tested, under 10 active; AID 652020
TrxR1 inh-2: blocks rat thioredoxin reductase 1 in hit validation; shares compounds with TrxR1 inh-1; hit rate 50% among 55; recombinant TrxR1, NADPH fluorescence consumption, selenite substrate; Potency, µM, hits mostly inhibitors
TrxR1 insulin MOA: TrxR1 inhibition in insulin mechanism assay; shares compounds with TrxR1 inh-1; TrxR1 Trx-coupled insulin reduction, NADPH absorbance 340 nm; Potency, µM; hit rate 20% among 55; AID 652037;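 active means compounds with a measured potency under 100 micromolar; inconclusive means filed, but no rule given; inactive means potency at or above that, or unmeasurable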
TrxR1 inh-3: rat thioredoxin reductase 1 inhibition, DTNB assay | purified TrxR1, DTNB reduction, A412 | Potency, µM | shares compounds with TrxR1 inh-1 | hit rate 90% among 55;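 active means a half-inhibiting concentration could be measured and was below 100 µM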
Each line names hits and unclear results; the compound was inactive in the other large screens (follow-up assays come after a bar, where shown); ! = repeats disagree. Hits are enriched below; roughly 3% of the tested compounds scored in any of these assays. Unless noted, the call rests on the fitted dose curve; in most records, active means well fitted curve in the direction sought with a large enough effect; inconclusive means small, poorly fitted or top-dose-only effect, or another doubt; inactive means no such curve, though single readings can be large; an effect the other way counts as inactive or inconclusive.

O=C(COC(=O)c1ccc(C(F)(F)F)cc1)NC(=O)C1CCCCC1	Nrf2 inh inconclusive (no result: GALK inhibitor, Nrf2 activator) | TRb-SRC2 inh inactive | HepG2 tox inactive | TRb-SRC2 FP Fluo inactive
Cc1cc(C(=O)OCC(=O)NC(=O)C2CCCCC2)ccc1[N+](=O)[O-]	none (no result: GALK inhibitor, Nrf2 activator) | TRb-SRC2 inh inactive | HepG2 tox inconclusive | TRb-SRC2 FP Fluo inactive
CC1(C)C2CCC1(C)C(NC(=O)COC(=O)c1ccc(S(C)(=O)=O)c([N+](=O)[O-])c1)C2 (configuration not stated)	TrxR1 inh-1 3.55µM, Nrf2 inh inconclusive (no result: GALK inhibitor, Nrf2 activator) | TRb-SRC2 inh 6.8µM | HepG2 tox 23.4µM | AR-SRC2 inh inactive | PPARg DRIP2 FP inactive | VDR-SRC2 FP sel 40µM | TRb-SRC2 FP Fluo 3.3µM
C[C@H](CO)N1C[C@H](C)[C@H](CN(C)S(=O)(=O)c2ccc(F)cc2)OCc2cnnn2CCCC1=O	none (no result: TrxR1 substrate, A549 tox, GALK inhibitor, TrxR1 inh-1, Nrf2 inh)
CCC(=O)N(CCC(c1ccco1)C(C)C)Cc1ccccc1 (configuration not stated)	none
CS(=O)(=O)c1ccc(C(=O)OCC(=O)NC(=O)C2CCCCC2)cc1[N+](=O)[O-]	A549 tox inconclusive, TrxR1 inh-1 3.16µM | TRb-SRC2 inh 0.6µM | HepG2 tox 22.9µM | AR-SRC2 inh inactive | PPARg DRIP2 FP 22.4µM | VDR-SRC2 FP sel inactive | TRb-SRC2 FP Fluo 10.7µM
Cc1oc2ncnc(N3CCCCC3)c2c1C(=O)NCC1CCN(Cc2ccc(F)cc2)CC1	none (no result: GALK inhibitor)
CS(=O)(=O)c1ccc(C(=O)OC(C(=O)NC2C3CC4CC(C3)CC2C4)c2ccccc2)cc1[N+](=O)[O-] (configuration not stated)	none (no result: TrxR1 substrate, A549 tox, GALK inhibitor, TrxR1 inh-1, Nrf2 inh, Nrf2 activator) | HepG2 tox 10µM
Cc1nn(-c2ccccc2)c2c1N(CC(=O)N1CCN(c3cccc(Cl)c3)CC1)C(=O)CS2	Nrf2 inh inconclusive (no result: GALK inhibitor)
CC(=O)Nc1cccc(C(=O)OCC(=O)NC(=O)C2CCCCC2)c1	none (no result: GALK inhibitor, Nrf2 activator) | TRb-SRC2 inh inactive | HepG2 tox inactive | TRb-SRC2 FP Fluo inactive
O=C(COC(=O)c1ccc2ncsc2c1)NC(=O)C1CCCCC1	Nrf2 inh inconclusive (no result: GALK inhibitor, Nrf2 activator) | TRb-SRC2 inh inactive | HepG2 tox 20.3µM | TRb-SRC2 FP Fluo inactive
Cc1cccc(C(=O)Nc2nnc(S(=O)(=O)N(C)Cc3ccco3)s2)c1	TrxR1 inh-1 44.7µM! | GR inh inactive | TrxR1 inh-2 inconclusive | TrxR1 insulin MOA inconclusive | TrxR1 inh-3 48.8µM
NNC(=O)c1ccc(CSc2nc3ccccc3s2)cc1	none

High-throughput results from PubChem.
